The values that follow come from PubChem BioAssay AID894 (National Center for Advancing Translational Sciences (NCATS), 2007).

The whole screen tested about 150,000 compounds, of which about 6,500 (4.3%) were called active. Another 12% or so got no clear call; they are omitted. The full list was thinned out, with actives kept by preference. Values without a mark were called inactive. Calls follow the shape of the dose curve; as a rule, active = well fitted inhibition curve with a large enough effect (not every such curve was filed as active); inconclusive = small, poorly fitted or top-dose-only effect, or another doubt; inactive = no such curve, though single readings can be large or run the other way.
% is scaled to controls: 0 for no effect and ±100 for the full control effect; potency is read from the fitted curve at half-maximal effect.

Chain of 15-hydroxyprostaglandin dehydrogenase [NAD(+)] (Homo sapiens) (P15428 whole entry, looked up): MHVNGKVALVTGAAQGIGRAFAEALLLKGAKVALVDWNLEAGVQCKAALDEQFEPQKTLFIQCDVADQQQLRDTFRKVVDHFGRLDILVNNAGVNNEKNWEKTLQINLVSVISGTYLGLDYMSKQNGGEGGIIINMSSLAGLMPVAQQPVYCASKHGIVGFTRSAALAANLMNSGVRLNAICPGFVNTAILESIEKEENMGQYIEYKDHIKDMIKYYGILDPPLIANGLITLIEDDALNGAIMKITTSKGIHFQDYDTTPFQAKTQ

This test concerns the target 15-hydroxyprostaglandin dehydrogenase [NAD(+)] (Homo sapiens) (UniProt P15428). Description: qHTS Assay for Inhibitors of HPGD (15-Hydroxyprostaglandin Dehydrogenase). The settings on record: purified HPGD, NADH fluorescence kinetic, PGE2 substrate; activity change, negative = inhibition: stronger effect = lower value. The method, boiled down: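 NADH formation kinetics: reaction with 30 uM PGE2 and 1 mM NAD+ (final), 20 nM enzyme, Tris-HCl pH 8 with Tween 20, after 15 min compound preincubation at room temperature. Fluorescence change, last versus first of five reads.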
(In qHTS, concentration-response curves come from the screen itself.)
As to `Cc1ccc(-n2[nH]c(C)c(/C=N/NC(=O)c3cccc([N+](=O)[O-])c3)c2=O)cc1C`, the activity change, negative = inhibition was -25.4%.
Turning to `Cc1ccc(C(=O)NC(C)c2ccccc2)cc1Br` (stereo not drawn), the activity change, negative = inhibition is -29.6%.
The same measure, in the same setting: for `Cc1ccccc1NC(=S)Nc1cccc([N+](=O)[O-])c1` the value was -3.09%; for `O=c1onc(-c2cccs2)n1Cc1ccccc1`, -5.59%; for `COc1ccc(C(=O)Nc2ncc3c(n2)-c2ccccc2CC3)cc1`, -20.4%.
On the same count and under the same terms, the same measure for `CC(C)CNC(=O)COC(=O)c1ccccc1OCC(=O)Nc1ccc(Br)cc1`: -5.33%.
As to `CN(Cc1ccccc1)C(=O)COc1ccccc1`, the activity change, negative = inhibition was -21.3%.
For `C=CCNC(=O)c1csc(-c2ccccc2)n1`, the Potency was 15.8 µM (active).
Regarding `O=C(O)c1cccc(S(=O)(=O)Nc2ccc(O)cc2Sc2nc3ccccc3s2)c1`, the Potency is 10 µM (active).
Take `FC(F)(F)c1cc(-c2ccco2)nc(N2CCOCC2)n1`: the activity change, negative = inhibition was -8.04%.
Take `Cn1cccc1C(=O)Nc1nccs1`: the Potency is 31.6 µM (active).
Consider `Cc1cccc(C)c1NC(=O)CSc1ccc([N+](=O)[O-])cn1`, for which the activity change, negative = inhibition is -5.79%.
Consider `O=C(COC(=O)CCC(=O)c1cccs1)NCc1ccco1`, for which the activity change, negative = inhibition is -9.26%.
In the case of `COc1cccc(NC(=O)c2nn(C34CC5CC(CC(C5)C3)C4)cc2[N+](=O)[O-])c1`, the activity change, negative = inhibition is -4.79%.
For `Cc1nn(-c2ccccc2)c(C)c1NC(=O)CCl`, the activity change, negative = inhibition is -8.71%.
Turning to `CC(C)(C)C(=O)NC(NC(=S)Nc1ccc(S(N)(=O)=O)cc1)C(Cl)(Cl)Cl` (stereo not drawn), the activity change, negative = inhibition is -0.407%.
On the same count and under the same terms, for `COc1ccc(N2C(=O)C(O)C2c2ccc(C)cc2)cc1` (stereo not drawn) the value was -14.1%; for `Cc1cc2oc(C(=O)Nc3c(C)n(C)n(-c4ccccc4)c3=O)c(C)c2cc1Cl`, -3.54%.
`O=C(NNC1CC(=O)N(c2cccc(Cl)c2)C1=O)c1cccnc1` (stereo not drawn): the activity change, negative = inhibition is -13.5%.
Still for that read-out and setting: the same measure for `COc1cc(OC)nc(NC(=O)CCl)n1`: -16.6%; for `Cc1ccc(Oc2ccc(N)cc2)cc1`: -24%.
As to `O=C(CSc1ccc2nnc(-c3ccccc3)n2n1)N1CCCc2ccccc21`, the activity change, negative = inhibition was -22.3%.
For `O=C(CSCc1c(F)cccc1Cl)NCC1CCCO1` (stereo not drawn), the Potency was 14.1 µM (active).
For `Cc1ccc(-c2noc(-c3ccccc3C(=O)NCC3CCCO3)n2)cc1` (stereo not drawn), the activity change, negative = inhibition was -6.63%.
On the same count and under the same terms, for `CCc1nnc(NC(=O)CCN(c2ccc(C)cc2)S(=O)(=O)c2ccccc2)s1` the value was -10.2%; for `COc1ccc(C(=O)Nc2c(Cl)cc(Cl)cc2C(=O)N2CCC(C)CC2)cc1`, -13.4%; for `COc1ccc(NC(=S)NC2CCS(=O)(=O)C2)cc1` (stereo not drawn), -7.38%.
For the molecule `O=C(c1ccc(S(=O)(=O)N2CCOCC2)cc1)N1CCN(c2ccccc2)CC1`, the activity change, negative = inhibition was -5.22%.
For the molecule `O=C1CCCC(O)=C1N=Nc1ccc2ncsc2c1`, the Potency is 31.6 µM (active).
Take `Cc1ccc(C(=O)N2CCCC2)c(F)c1F`: the Potency was 10 µM (active).
Take `COc1ccc(NC(=S)N2CCCC(CO)C2)c(OC)c1` (stereo not drawn): the activity change, negative = inhibition was -2.74%.
For `Cc1ccc(C(=O)c2c(NC(=O)c3ccncc3)sc3c2CCCC3)cc1`, the activity change, negative = inhibition was -22.2%.
On to `CN(c1ccc(C(=O)N2CCc3ccccc3C2)cc1)S(C)(=O)=O`, for which the Potency is 14.1 µM (active).
For `COc1ccc(Nc2cc(C)nc(-n3nc(C)cc3C)n2)cc1`, the activity change, negative = inhibition is -0.842%.
`O=C(CSc1nnc(-c2ccncc2)o1)NCc1ccc(Cl)cc1`: the activity change, negative = inhibition is -1.7%.
In the case of `COc1ccc(Br)cc1C(=O)NC(=S)Nc1cc(-c2nc3ccccc3[nH]2)ccc1C`, the Potency was 28.2 µM (active).
In the case of `CCc1cccc(NC(=O)CCC(=O)O)c1`, the activity change, negative = inhibition was 6.1%.
Turning to `Cc1c(Cl)cccc1NC(=O)Nc1ccc(C(=O)N2CCCC2)cc1`, the Potency is 14.1 µM (active).
For the molecule `COc1ccc(/C=N/OCC(=O)N(Cc2ccccc2)c2ccccc2C(=O)O)cc1`, the activity change, negative = inhibition was -8.65%.
On to `CCCNC(=O)c1ccc(Cl)c(Cl)c1`, for which the activity change, negative = inhibition is -21.6%.
Take `COc1ccc(-c2nn(-c3ccccc3)cc2/C=N/Nc2ccccn2)cc1OC`: the activity change, negative = inhibition was -26.3%.
`Cc1nn(C)cc1/C=C1\CCC/C(=C\c2cn(C)nc2C)C1=O`: the activity change, negative = inhibition is -27.5%.
Take `O=C(Nc1cn(-c2ccccc2)nc1-c1ccccc1)c1ccccc1`: the activity change, negative = inhibition was -2.03%.
The same measure, in the same setting: for `COc1ccc(CNC(=O)C2CCC(CNc3c(N4CCOCC4)c(=O)c3=O)CC2)cc1` (stereo not drawn) the value was -17.3%; for `CCO/N=C(/C)c1c(O)cc(-c2ccccc2)n(-c2ccccc2)c1=O`, -9.45%; for `O=c1cc(CSc2ccccn2)nc(N2CCN(c3ccccc3)CC2)[nH]1`, -4.21%.
Take `COc1cccc(NC(=S)NCc2ccccn2)c1`: the activity change, negative = inhibition is -28.2%.
With `C=C(C(C)=O)C(O)c1cccs1` (stereo not drawn), the activity change, negative = inhibition is -6.13%.
